Measurements published in the supplement of paper PMC3334620.
The full ranking holds about 33,000 sequences; the median of “E-score (-0.5 to 0.5)” is about -0.04, and the highest 2% start at about 0.36. This excerpt belongs to a sample that is enriched for the highest values.

target: T1, Hmlalpha2 (UniProt P0CY09); test: PBM E-score (8-mer binding enrichment) (E-score (-0.5 to 0.5)); higher = stronger / more preferred TF binding; settings: protein concentration: 200 nM; construct: GST-full length
T1 sequence: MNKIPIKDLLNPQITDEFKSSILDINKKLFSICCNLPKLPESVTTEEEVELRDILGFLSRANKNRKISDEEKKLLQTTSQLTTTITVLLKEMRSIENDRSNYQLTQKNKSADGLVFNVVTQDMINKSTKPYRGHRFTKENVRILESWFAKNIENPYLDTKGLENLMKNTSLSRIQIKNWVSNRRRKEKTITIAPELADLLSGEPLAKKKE
How it was run: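 Universal all-10-mer Agilent arrays, fresh or stripped once, were converted to double-stranded form by primer extension. GST-tagged yeast transcription factors from PURExpress in vitro transcription/translation, full-length or DNA-binding domain only, were applied at about 100-200 nM and detected with fluorescent anti-GST. After masliner normalisation, the Universal PBM Analysis Suite scored each ungapped eight-base word together with its reverse complement by E-score.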

| Sequence | PBM E-score |
| --- | --- |
| AGAGAGCA | -0.234 |
| ACAGATGC | -0.0548 |
| ATACTATG | 0.0473 |
| CCGTATAC | 0.0388 |
| ACGATGTA | 0.376 |
| CCTGTAAC | 0.093 |
| GAAGCGGC | -0.131 |
| CAACTACA | 0.316 |
| ACTTTACA | 0.429 |
| ACACGGGG | 0.3 |
| CATACATA | 0.329 |
| AAACATCA | 0.278 |
| ATAAACAG | 0.0861 |
| GGTTACAC | 0.314 |
| GGTTGTAA | 0.342 |
| GTATAAGA | 0.116 |
| ATGTGTTC | 0.233 |
| CATACCGG | -0.154 |
| CCTCCCCA | -0.233 |
| GCCTATGA | -0.147 |
| TGCCTCCA | -0.233 |
| AACGCGTA | 0.359 |
| ACCATGCA | 0.106 |
| ATACGGTC | -0.0524 |
| GTACAACA | 0.395 |
| GCACAACA | 0.187 |

| Sequence | PBM E-score |
| --- | --- |
| AAGACAGT | -0.0478 |
| GGGCCAAA | -0.124 |
| ATCTGGGG | -0.267 |
| GTCATGCA | 0.133 |
| CCACTAGC | -0.111 |
| CCATCACA | 0.00393 |
| CGAATACC | -0.0493 |
| GTATTACA | 0.403 |
| CTCTGTTA | 0.23 |
| CGTTGTAC | 0.278 |
| GTGTTTAA | 0.351 |
| TGTAAGAA | 0.391 |
| ATGGGTTG | 0.0606 |
| ACGATTAC | 0.383 |
| AACACGTC | 0.377 |
| AAAGCCAT | 0.0384 |
| TCGTAAAA | 0.237 |
| GATGTAAC | 0.215 |
| TGTAATAA | 0.45 |
| AGCGGCTA | -0.0688 |
| GTTCTGAA | 0.213 |
| ACAGCAGC | 0.0712 |
| AAAAACAT | 0.297 |
| CCGGACAA | 0.0112 |
| TTGTAAAA | 0.392 |
| ACAATTCT | 0.156 |

| Sequence | PBM E-score |
| --- | --- |
| CAATCCTG | 0.0153 |
| AGGTAAAG | 0.19 |
| CGGTGGTA | -0.0335 |
| TGCTAACA | 0.245 |
| CCGTTTAG | -0.0825 |
| AAATGTAG | 0.113 |
| ATGCGTTC | 0.122 |
| AAACGTGT | 0.375 |
| CTATAACA | 0.335 |
| AAGGCTTC | -0.116 |
| AATTACGT | 0.382 |
| CCTATGTC | 0.0957 |
| CCACATGA | 0.109 |
| GCTAACAA | 0.164 |
| CTGTTGAA | 0.259 |
| CCATGTGC | 0.0482 |
| AACTCTTG | -0.084 |
| TATCCTCA | -0.113 |
| TCTATACA | 0.209 |
| GTATTAGA | 0.289 |
| CACTACAA | 0.268 |
| AATACATC | 0.368 |
| ATACTACA | 0.32 |
| AAAGCACA | 0.123 |
| TACGTAAA | 0.41 |
| CCCGGTTC | -0.22 |

| Sequence | PBM E-score |
| --- | --- |
| AGCACGAA | 0.167 |
| CAATGTTA | 0.284 |
| GAATGTAA | 0.372 |
| ACTAAACA | 0.196 |
| ACACATGT | 0.394 |
| AAGCACGC | 0.0885 |
| ACGATTCC | -0.04 |
| ACGTACAT | 0.381 |
| CCGTAAAA | 0.12 |
| ATACGGCA | 0.103 |
| GAGTGTTA | 0.21 |
| AATAACAC | 0.396 |
| GACATGAA | 0.204 |
| ATCGTGTG | 0.313 |
| GGAATCTA | -0.132 |
| CAGGCGAA | 0.0909 |
| ACACATGA | 0.304 |
| ATTAACTC | 0.216 |
| TCTGTTAA | 0.331 |
| CCATGTAC | 0.398 |
| GCGTGTAC | 0.427 |
| TATGTCAA | 0.426 |
| CTCGCTAC | -0.181 |
| AAATGTTA | 0.33 |
| TACATCTA | 0.263 |
| TACACGTA | 0.428 |

| Sequence | PBM E-score |
| --- | --- |
| ATGTTATG | 0.425 |
| CTTATGTA | 0.409 |
| AAACATGA | 0.388 |
| ACCATCGT | -0.151 |
| ACACAACA | 0.381 |
| AGCATGTG | 0.22 |
| AAGAGCGA | -0.2 |
| ATGTTTAA | 0.387 |
| GAAACATA | 0.192 |
| AAGCGTCT | -0.232 |
| CAGGGCCG | -0.121 |
| CCATGCTC | -0.13 |
| CGCATTAC | 0.214 |
| CCGATGTA | 0.155 |
| ATTCAACA | 0.352 |
| CAGAGCTC | -0.142 |
| CATGAGTC | 0.175 |
| GAGATAAA | 0.0648 |
| TCGTTAAA | 0.126 |
| CTAATGTA | 0.262 |
| ATGTGCTA | 0.0958 |
| ATTTTACA | 0.41 |
| CTCGTGTC | 0.257 |
| TATCAAAA | 0.173 |
| ACGACATG | 0.382 |
| AAGTAGAG | 0.018 |

| Sequence | PBM E-score |
| --- | --- |
| TCATTACA | 0.439 |
| CTACATGA | 0.421 |
| GGCGTGTA | 0.464 |
| ACACGGGT | 0.391 |
| AAACACGG | 0.371 |
| TCGCGTAA | 0.45 |
| CTACACTA | 0.208 |
| CAAATGTA | 0.35 |
| AGTGTTAT | 0.269 |
| GCTACATA | 0.255 |
| AGGTTCTG | -0.0953 |
| GACTGACC | -0.192 |
| ATACATCC | 0.308 |
| GGCGCGTA | 0.255 |
| CTGTGTTC | 0.304 |
| CCTGGGCG | -0.173 |
| ATTAACCA | 0.0177 |
| CCCTTGCC | -0.285 |
| ATGAGCAC | -0.067 |
| TAGATATA | 0.0377 |
| ACACGCCT | 0.374 |
| ACGTAATC | 0.392 |
| CGTCCTTC | -0.152 |
| GGCCGACA | -0.247 |
| TAACACCA | 0.314 |
| ATAATGTA | 0.273 |

| Sequence | PBM E-score |
| --- | --- |
| GCATGTAA | 0.485 |
| CATGTCAG | 0.314 |
| ACACACAA | 0.313 |
| TACCCACA | -0.015 |
| GGTTGAAC | 0.081 |
| GCGACTCA | -0.134 |
| ATAGTGGC | -0.192 |
| GGCGGGAC | -0.194 |
| CCGATCAA | -0.0314 |
| CCTTGATC | -0.0105 |
| CGGGAAGC | -0.026 |
| AAAGCGAA | -0.132 |
| GAGATTCC | -0.218 |
| ATACACGC | 0.449 |
| CGTGTAAC | 0.443 |
| AAACGCTC | -0.144 |
| GTTTAAAA | 0.215 |
| CATCTACA | 0.338 |
| CATTCTCG | -0.0595 |
| ATCTCCTG | -0.0358 |
| AGTTTGCG | -0.0236 |
| AATCGTGT | 0.406 |
| ACATGCTC | 0.388 |
| AGTGTAAC | 0.198 |
| GGGTGTTA | 0.195 |
| CGGGTAAA | 0.234 |

| Sequence | PBM E-score |
| --- | --- |
| TGGATACA | 0.17 |
| ACCAGCAC | -0.0704 |
| ACACACGC | 0.288 |
| ATGCTGTA | 0.136 |
| CATACCCA | 0.182 |
| ACTATGTG | 0.108 |
| CCATTACG | 0.13 |
| AGTACACT | 0.074 |
| TAGTGTCA | 0.0999 |
| CTATACAG | 0.0549 |
| GAATTACA | 0.444 |
| AGAATACA | 0.366 |
| ACACGCTG | 0.355 |
| GGTGCTCA | -0.179 |
| GACACGGC | 0.223 |
| GGTGAGTA | 0.135 |
| ATGAGGAG | -0.187 |
| ACACGTCA | 0.317 |
| CCGGACGA | -0.0406 |
| CGTGTCAG | 0.273 |
